# Most compounds without a hit are left out; they make up all but 9% or so of the library.
# Lamin A splicing: modulators of lamin A splicing. Potency, µM (top dose mostly 46.1 µM), most hits filed as inhibitors. HeLa LMNA splicing GFP/RFP minigene ratio, 48 h. hit rate 0.01% among 200,000; active means well fitted inhibition curve with a large enough effect in the signal ratio, with a control signal flat, not every such curve was filed as active; inconclusive means small, poorly fitted or top-dose-only effect, or effect the other way, or a change in a side signal; the % refers to the signal ratio
#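 S3 HeLa stable clones carrying a lamin A-EGFP splicing minigene plus DsRed2 were seeded at 600 cells/well in Opti-MEM with 2% FBS, pin-dosed and incubated 48 h at 37°C. Acumen cytometry (488 nm) gave the GFP/RFP total-intensity ratio.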
# KinaseGlo FLuc: blocks Kinase-Glo luciferase, a counter-screen artifact; Q27757; Kinase-Glo luciferase, ATP luminescence, 8 min; Potency, µM (titrated, usually from 38.3 µM), actives largely listed as inhibitors; hit rate 0.28% among 200,000; AID 1379; further: nearly all actives have a fitted effect of over 60% in size
#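 Light output from Kinase-Glo luciferase with luciferin and 10 uM ATP in 50 mM imidazole pH 7.2, KCl, MgCl2, Tween 20, BSA; compound pin-delivered, 8-min ambient incubation, then luminescence read.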
# HPGD block: inhibitors of human 15-hydroxyprostaglandin dehydrogenase (HPGD); P15428; purified HPGD, NADH fluorescence kinetic, PGE2 substrate; Potency, µM, most hits filed as inhibitors; hit rate 4.3% among 150,000; AID 894; active means well fitted inhibition curve with a large enough effect, not every such curve was filed as active; inconclusive means small, poorly fitted or top-dose-only effect, or another doubt; inactive means no such curve, though single readings can be large or run the other way
#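 20 nM HPGD preincubated 15 min at room temperature with compound in 50 mM Tris-HCl pH 8, 0.01% Tween 20. Started with 1 mM NAD+ and 30 uM prostaglandin E2; NADH fluorescence (360/450 nm) read 5 times over 30-s intervals, last minus first.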
# ALDH1A1 inh: inhibitors of human aldehyde dehydrogenase 1A1 | Purified ALDH1A1, NADH fluorescence, propionaldehyde substrate | Potency, µM (titrated, usually from 75.3 µM), most hits filed as inhibitors | hit rate 7.3% among 220,000 | AID 1030; active means well fitted inhibition curve with a large enough effect, not every such curve was filed as active; inconclusive means small, poorly fitted or top-dose-only effect, or another doubt; inactive means no such curve, though single readings can be large or run the other way
# Target sequence (P00352 whole entry, looked up): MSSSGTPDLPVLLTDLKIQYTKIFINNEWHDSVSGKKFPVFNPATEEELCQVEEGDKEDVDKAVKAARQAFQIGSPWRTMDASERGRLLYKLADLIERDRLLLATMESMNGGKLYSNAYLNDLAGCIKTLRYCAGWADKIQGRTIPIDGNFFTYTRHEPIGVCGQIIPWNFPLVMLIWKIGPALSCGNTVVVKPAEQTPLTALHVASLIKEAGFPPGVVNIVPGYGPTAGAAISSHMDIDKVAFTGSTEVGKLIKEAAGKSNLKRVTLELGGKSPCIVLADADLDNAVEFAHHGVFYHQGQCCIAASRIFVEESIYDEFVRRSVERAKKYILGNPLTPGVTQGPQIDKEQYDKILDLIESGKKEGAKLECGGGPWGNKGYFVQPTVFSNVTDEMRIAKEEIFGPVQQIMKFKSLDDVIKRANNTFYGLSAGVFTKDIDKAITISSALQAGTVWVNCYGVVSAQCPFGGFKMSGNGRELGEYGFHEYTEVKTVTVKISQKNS
# IMPase Li cell: membrane-permeable IMPase blocker, potentiated with lithium | hit rate 0.35% among 210,000 | CHO-M1 cells, IP1 TR-FRET (IP-One), carbachol + lithium | AID 1457 | Potency, µM (series often up to 59.4 µM), hits mostly inhibitors;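 further: IP1 builds up when IMPase is blocked and the TR-FRET signal falls; nearly all actives have a fitted effect of over 50% in size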
#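 Lithium-sensitised IP1 accumulation assay; M1-expressing CHO cells treated 30 min at 37C with compound. Competitive antibody detection by time-resolved FRET followed a 10 min room-temperature lysis step.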
# Hits are given with their value; . = inactive; ? = inconclusive; / = no result given; [ ] = dose if it differs, or a comment. Unless noted, the call rests on the fitted dose curve; in most records, active means well fitted curve in the direction sought with a large enough effect; inconclusive means small, poorly fitted or top-dose-only effect, or another doubt; inactive means no such curve, though single readings can be large; an effect the other way counts as inactive or inconclusive.
SMILES,Lamin A splicing,KinaseGlo FLuc,HPGD block,ALDH1A1 inh,IMPase Li cell
Brc1ccc(/C=N/Nc2ccccc2)cc1,?,.,?,.,.
CCOC(=O)/C=C1\SCC(=O)N1CCOc1cccc(Br)c1,.,.,.,.,.
CC1(C)CC(=O)C(N=Nc2ccc(Cl)cc2)=C(O)C1,.,.,.,?,.
CCOc1ccc2nc(/N=C/c3c(C)[nH]n(-c4ccc(C)cc4)c3=O)sc2c1,.,7.9µM,?,.,.
COc1ccccc1CNC(=O)C1CCN(S(=O)(=O)c2cn(C)cn2)CC1,.,/,/,/,/
COc1ccccc1Nc1ccc(Nc2ccccc2OC)nn1,.,/,/,?,/
CCC(=O)N1CCc2cc(S(=O)(=O)NC(Cc3ccccc3)C(=O)NC3CCCCC3)ccc21 (stereo not given),.,.,.,.,.
Cc1ccc(CSc2nc3c(c(=O)[nH]c(=O)n3C)n2CCC(C)C)cc1,.,.,.,?,.
Oc1cccc(C=NCc2ccccc2)c1O,.,.,16µM,8.9µM,.
CC1CCCC/C1=N\NC(=S)NCCc1ccccc1 (stereo not given),/,.,/,14µM,.
CCN(c1cccc(C)c1)S(=O)(=O)c1ccc(OC)c([N+](=O)[O-])c1,.,.,/,25.1µM,.
Cc1cccc(CNc2nc(-c3ccoc3)nc3ccccc23)c1,?,.,.,.,.
COc1ccccc1-n1c(SCC(=O)Nc2ccc3c(c2)OCO3)nc2c(c1=O)SCC2,.,.,.,20µM,.
FC(F)(F)c1cc(-c2ccco2)nc(N2CCN(Cc3ccccc3)CC2)n1,.,.,.,22µM,.
O=C(NC(=S)NCCc1ccccc1)c1ccccc1,.,.,.,16µM,.
C=C[C@](C)(O)CCC=C(C)C,.,.,.,.,.
COc1ccccc1/C=C/C=N/n1c(-c2n[nH]c3c2CCC3)n[nH]c1=S,/,/,/,8.9µM,/
COc1ccccc1/C=c1\sc2nc(-c3ccccc3OC)nn2c1=O,.,.,.,.,.
COc1ccc(CCNC(=O)c2ccc(-c3ccc([N+](=O)[O-])cc3)o2)cc1OC,?,.,.,10µM,.
COc1cccc(-c2cn3nc4c(nc3n2)CCCC4)c1,.,10µM,.,?,.
O=C(O)C1OC(Oc2cc3oc(-c4ccccc4)cc(=O)c3c(O)c2O)C(O)C(O)C1O (stereo not given),?,.,4.5µM,?,?
c1ccc2[nH]c(SCc3ccc(-c4nnco4)cc3)nc2c1,?,.,.,.,.
Cc1ccnc(Nc2nc3ccccc3o2)n1,?,13µM,.,.,.
CCOCC(=O)Nc1cc(C(=O)Nc2cc(C)cc(C)c2)ccc1Cl,.,11µM,/,.,.
CCCSc1nc(C)c(-c2csc(C(C#N)=C3CCCC3)n2)cc1C#N,?,.,.,22.4µM,.
SMILES,Lamin A splicing,KinaseGlo FLuc,HPGD block,ALDH1A1 inh,IMPase Li cell
Cc1[nH]c(=S)c(C#N)c(C)c1C(=O)Nc1ccccc1,.,.,22µM,?,.
CN(C)Cc1ccccc1-c1cncnc1NCc1cccnc1,.,.,.,.,.
COC(=O)C1=C2SC(C)C(=O)N2C(N)=C(C#N)C1c1ccc(OC)c(OC)c1 (stereo not given),?,.,?,13µM,.
O=[N+]([O-])c1cccc2c(N3CCCC3)ccnc12,/,.,/,.,.
O=C(COC(=O)CCC(=O)c1ccc(F)cc1)Nc1ccc(N2CCOCC2)cc1,.,.,17.8µM,.,.
CCOc1ccc(Cc2onc3c2C(=O)CCC3)cc1OCC,/,.,/,.,.
O=C(CSc1ccc(-c2ccco2)nn1)NC1CCCC1,/,.,/,35µM,.
Cc1ccc(C(=O)N2CCN=C2SCc2ccc([N+](=O)[O-])cc2)cc1C,?,.,/,.,.
CN1C(=O)CSc2ccc(NC(=O)NCCC3=CCCCC3)cc21,.,.,.,7.9µM,.
Cc1ccc(NC(=O)CSc2nnc(-c3n[nH]c4ccccc34)n2-c2ccccc2)c(C)c1,?,.,.,20µM,.
COc1ccc(-c2csc(Nc3cccnc3)n2)cc1,?,.,.,28µM,.
C=C1SC(=Nc2c(C)cccc2Cl)N(C(=O)c2sc3ccccc3c2Cl)C12CCCCC2,/,/,/,.,/
COc1ccc(S(=O)(=O)NCC(c2ccco2)N2CCOCC2)cc1OC (stereo not given),.,/,/,/,/
O=C(NCC1CCCO1)c1ccc2c(=O)n(CC3CCCO3)c(SCC(=O)N3CCCC3)nc2c1 (stereo not given),?,.,/,?,.
COc1ccc(N2CCN(S(=O)(=O)c3ccc4c(c3)C(C(C)C)C(=O)N4)CC2)cc1 (stereo not given),.,/,/,/,/
Cc1ccccc1OCC(=O)OCC(=O)Nc1ccc(N2CCOCC2)cc1,?,.,/,.,.
Cc1cc(OC(=O)CNC(=O)OC(C)(C)C)c2c(C)cc(=O)oc2c1,?,.,18µM,16µM,?
O=C1/C(=C\c2ccco2)SC(=S)N1C1CCS(=O)(=O)C1 (stereo not given),/,/,/,22µM,/
CCC/C(=N/NC(=O)c1ccc2c(c1)OCO2)c1cccs1,.,.,15.8µM,?,.
COc1ccc(NCC(=O)n2c(C)c(C)c3ccccc32)cc1OC,/,/,/,7.08µM,/
Cn1cnnc1SCC(=O)NNC(=O)COc1ccc(Cl)cc1,/,/,/,.,.
COC(CNC(=O)CNC(=S)N(Cc1ccccc1)Cc1cccnc1)OC,/,.,/,.,.
CCOC(=O)/C(C#N)=C/c1cc2ccc(C)cc2nc1Cl,?,.,?,?,.
O=C(Nc1cc(S(=O)(=O)N2CCOCC2)ccc1O)c1ccc2c(c1)S(=O)(=O)c1ccccc1C2=O,.,.,/,1.1µM,.
Cc1ccc[n+](CC(=O)Nc2nc3ccccc3s2)c1,/,.,/,14.1µM,.
SMILES,Lamin A splicing,KinaseGlo FLuc,HPGD block,ALDH1A1 inh,IMPase Li cell
COc1ccc(CC(=O)NCc2nnc(SCC(=O)Nc3ccc(OC)cc3)n2C)cc1,?,.,/,.,.
COc1ccc(CCNC(=O)C(=O)NCc2cccs2)cc1OC,.,.,/,?,.
CC(=O)OC[C@@H]1O[C@H](CCO/N=C\[C@@H](C)[C@H](OCc2ccccc2)C(C)C)C=C[C@@H]1OC(C)=O,/,/,/,.[13.5 µM],/
Cc1ccc(NC(=O)CSCc2ccco2)cc1,.,.,/,22µM,.
O=[N+]([O-])c1ccc(N2CCCC2)nc1N1CCCC1,/,/,/,1.4µM,/
O=C(COc1ccc(Br)cc1)OCc1nnc(-c2ccccc2)o1,.,.,28.2µM,.,.
Cc1cccc(-c2noc(-c3ccc(Cl)cc3[N+](=O)[O-])n2)c1,?,.,14µM,.,.
COCCNC(=O)c1ccc(NC(=O)C2(c3ccccc3)CCCC2)cc1,.,.,/,.,.
O=C(CCCn1c(=S)[nH]c2ccccc2c1=O)N1CCCCC1,.,.,10µM,?,.
CC(=O)N(Cc1cccnc1)c1nc2c(C)cccc2s1,.,/,/,/,/

# High-throughput results: PubChem BioAssay, National Center for Advancing Translational Sciences (NCATS)
